# Measured values as given in ChEMBL document CHEMBL1157539, “Thousands of chemical starting points for antimalarial lead identification” (Nature, 2010).
# Legend:
# Format in all cases: functional
# Plasmodium falciparum [1] = test: GSK_TCMDC: Inhibition of Plasmodium falciparum 3D7 in whole red blood cells, using parasite LDH activity as an index of growth. Test compounds present at 2uM
# Plasmodium falciparum [2] = test: GSK_TCMDC: Inhibition of Plasmodium falciparum Dd2 in whole red blood cells, using parasite LDH activity as an index of growth. Test compounds present at 2uM
# HepG2 = test: GSK_TCMDC: Percent inhibition of human HepG2 cell line. Test compounds present at 10uM.
compound,measurement,setting,value
CN(C)/C(=N/C(=N)Nc1ccc(Cl)cc1)NCCCCCCN/C(=N\C(=N)Nc1ccc(Cl)cc1)N(C)C,Inhibition,Plasmodium falciparum [1],97%
same,Inhibition,Plasmodium falciparum [2],98%
same,Inhibition,HepG2,11%
Br.CC(C)(Cc1ccc(Cl)cc1)NCCCCCCNCCc1ccc(O)c(O)c1,Inhibition,Plasmodium falciparum [1],90%
same,Inhibition,Plasmodium falciparum [2],0%
same,Inhibition,HepG2,45%
COc1ccc(-c2cc3ncnc(N4CCN(CCN5CCCC5)CC4)c3s2)cc1,Inhibition,Plasmodium falciparum [1],98%
same,Inhibition,Plasmodium falciparum [2],90%
same,Inhibition,HepG2,22%
COc1ccc(CNC2CCN(C)CC2)cc1-c1ccc(S(=O)(=O)NCc2ccccc2)c(C)c1.O=C(O)C(F)(F)F,Inhibition,Plasmodium falciparum [1],100%
same,Inhibition,Plasmodium falciparum [2],98%
same,Inhibition,HepG2,81%
Br.CCn1c2c(c(=N)c3ccccc31)CCC2,Inhibition,Plasmodium falciparum [1],83%
same,Inhibition,Plasmodium falciparum [2],61%
same,Inhibition,HepG2,11%
O=C(Nc1ccc2c(c1)CN(Cc1ccc(N3CCCC3)o1)CCC2)c1cncs1.O=CO,Inhibition,Plasmodium falciparum [1],84%
same,Inhibition,Plasmodium falciparum [2],37%
same,Inhibition,HepG2,15%
Br.CC1(C)NC(N)=NC(=N)N1OCCCOc1cccc(Cl)c1,Inhibition,Plasmodium falciparum [1],95%
same,Inhibition,Plasmodium falciparum [2],95%
same,Inhibition,HepG2,65%
O=C(Nc1ccncc1)c1cc(C(=O)Nc2ccncc2)cc([N+](=O)[O-])c1,Inhibition,Plasmodium falciparum [1],100%
same,Inhibition,Plasmodium falciparum [2],50%
same,Inhibition,HepG2,1%
Nc1nc(N)c2c(ccc3c2ccn3Cc2cccc3ccccc23)n1,Inhibition,Plasmodium falciparum [1],99%
same,Inhibition,Plasmodium falciparum [2],95%
same,Inhibition,HepG2,65%
O=C(c1cccc(-c2cccc(-c3nc4cc(F)ccc4[nH]3)c2)c1)N1CCCCC1CN1CCC(O)C1 (stereo unspecified),Inhibition,Plasmodium falciparum [1],90%
same,Inhibition,Plasmodium falciparum [2],100%
same,Inhibition,HepG2,36%
CCOC(=O)c1ccc(NC(=O)Nc2cccc(-c3cccc(-c4nc5cccc(C)c5[nH]4)c3)c2)cc1,Inhibition,Plasmodium falciparum [1],100%
same,Inhibition,Plasmodium falciparum [2],99%
same,Inhibition,HepG2,37%
CCCN1CCN(CCCNC(=O)c2cc3c(Cl)nc4ccc(C)cc4c3s2)CC1,Inhibition,Plasmodium falciparum [1],97%
same,Inhibition,Plasmodium falciparum [2],27%
same,Inhibition,HepG2,18%
COc1cccc(C=CC(=O)N(CCN)Cc2ccccc2)c1.O=C(O)C(=O)O,Inhibition,Plasmodium falciparum [1],99%
same,Inhibition,Plasmodium falciparum [2],0%
same,Inhibition,HepG2,0%
Cc1cc(OCc2ccncc2)cc2c1C(=O)CC(C)(C)O2,Inhibition,Plasmodium falciparum [1],99%
same,Inhibition,Plasmodium falciparum [2],0%
same,Inhibition,HepG2,0%
Cc1nnsc1C(=O)Nc1ccc(-c2ccc(-c3nc4ccccc4[nH]3)s2)cc1,Inhibition,Plasmodium falciparum [1],92%
same,Inhibition,Plasmodium falciparum [2],38%
same,Inhibition,HepG2,49%
Cc1cc(C(F)(F)F)n2nc(C3CCN(Cc4cc(C)c(O)c(C)c4)C3)cc2n1.O=C(O)CC(O)(CC(=O)O)C(=O)O (stereo unspecified),Inhibition,Plasmodium falciparum [1],98%
same,Inhibition,Plasmodium falciparum [2],99%
same,Inhibition,HepG2,34%
COc1ccc2nccc(N(C)CC3(O)CCN(CCc4ccc5c(c4)NC(=O)CS5)CC3)c2n1.Cl,Inhibition,Plasmodium falciparum [1],91%
same,Inhibition,Plasmodium falciparum [2],67%
same,Inhibition,HepG2,10%
COc1cc2c(cc1S(=O)(=O)c1ccc(NC(=O)Nc3ccc(F)cc3)cc1)CCN(C)CC2.Cl,Inhibition,Plasmodium falciparum [1],99%
same,Inhibition,Plasmodium falciparum [2],55%
same,Inhibition,HepG2,0%
CCN(Cc1ccc(-c2ccc(C(F)(F)F)cc2)cc1)C(=O)Cn1c(SCc2cccc(F)c2F)cc(=O)c2cc(CN3CCCCC3)ccc21.Cl,Inhibition,Plasmodium falciparum [1],100%
same,Inhibition,Plasmodium falciparum [2],50%
same,Inhibition,HepG2,95%
Cc1[nH]c2ccccc2c(=O)c1Br,Inhibition,Plasmodium falciparum [1],94%
same,Inhibition,Plasmodium falciparum [2],84%
same,Inhibition,HepG2,2%
Clc1cc2c(Nc3ccc(Oc4ccccc4)cc3)ccnc2cc1-c1ccc(CNCCN2CCOCC2)o1,Inhibition,Plasmodium falciparum [1],100%
same,Inhibition,Plasmodium falciparum [2],89%
same,Inhibition,HepG2,0%
COc1ccc2ncc(F)c(NC(=O)C3CCC(NCc4cc5cc(F)cc(F)c5[nH]4)CC3)c2n1.Cl (stereo unspecified),Inhibition,Plasmodium falciparum [1],95%
same,Inhibition,Plasmodium falciparum [2],15%
same,Inhibition,HepG2,18%
CS(=O)(=O)c1ccc(OCCCN(Cc2ccccc2C(F)(F)F)c2ccc(C#N)c(C(F)(F)F)c2)cc1,Inhibition,Plasmodium falciparum [1],94%
same,Inhibition,Plasmodium falciparum [2],76%
same,Inhibition,HepG2,4%
O=C(/C=C/c1ccccc1O)NCCCCCN1CCC(c2c[nH]c3ccccc23)CC1,Inhibition,Plasmodium falciparum [1],95%
same,Inhibition,Plasmodium falciparum [2],1%
same,Inhibition,HepG2,7%
CC1CCCN(Cc2c(O)ccc3c(O)c(-c4nc5ccccc5s4)c(=N)oc23)C1 (stereo unspecified),Inhibition,Plasmodium falciparum [1],100%
same,Inhibition,Plasmodium falciparum [2],99%
same,Inhibition,HepG2,20%
COc1cc(NC(=O)/C=C/c2ccccc2OC(F)(F)F)cc(OCCN2CCN(CCN3CCOCC3)CC2)c1.O=C(O)C(=O)O,Inhibition,Plasmodium falciparum [1],98%
same,Inhibition,Plasmodium falciparum [2],25%
same,Inhibition,HepG2,20%
CC1(C)N=C(N)N=C(N)N1c1cccc(I)c1.Cl,Inhibition,Plasmodium falciparum [1],95%
same,Inhibition,Plasmodium falciparum [2],85%
same,Inhibition,HepG2,68%
CC(C)(C)OC(=O)c1c(NC(=O)/C=C/c2ccc(O)c(O)c2)sc2c1CCCC2,Inhibition,Plasmodium falciparum [1],97%
same,Inhibition,Plasmodium falciparum [2],77%
same,Inhibition,HepG2,4%
COc1cc2nc(NCc3ccccc3)nc(NCc3ccccc3)c2cc1OC,Inhibition,Plasmodium falciparum [1],100%
same,Inhibition,Plasmodium falciparum [2],100%
same,Inhibition,HepG2,66%
Cc1cccn2c(=O)c3cc(C(=O)NCCc4ccccc4)c(=N)n(CCCOC(C)C)c3nc12,Inhibition,Plasmodium falciparum [1],100%
same,Inhibition,Plasmodium falciparum [2],40%
same,Inhibition,HepG2,19%
O=C(NCC1CCN(CCN2CCC(c3cn(CCO)c4ccccc34)CC2)CC1)c1ccc(-c2ccc(C(F)(F)F)cc2)cc1,Inhibition,Plasmodium falciparum [1],100%
same,Inhibition,Plasmodium falciparum [2],100%
same,Inhibition,HepG2,100%
Cc1cc(OCCCN2CCC(NS(=O)(=O)c3ccc(Cl)c(Cl)c3)CC2)c2ccccc2n1,Inhibition,Plasmodium falciparum [1],96%
same,Inhibition,Plasmodium falciparum [2],35%
same,Inhibition,HepG2,11%
O=C(Nc1ccc(F)c(Cl)c1)NC1CCN(c2ccnc3cc(Cl)ccc23)C1.O=C(O)C(F)(F)F (stereo unspecified),Inhibition,Plasmodium falciparum [1],100%
same,Inhibition,Plasmodium falciparum [2],74%
same,Inhibition,HepG2,37%
O=C(NC1CCC(N2CCCC(OCc3ccccc3)C2)CC1)c1cc2ccccc2[nH]1 (stereo unspecified),Inhibition,Plasmodium falciparum [1],94%
same,Inhibition,Plasmodium falciparum [2],11%
same,Inhibition,HepG2,38%
Cc1ccc(O)cc1Nc1ccnc2cc(-c3ccc(CN4CCCCC4)o3)ccc12,Inhibition,Plasmodium falciparum [1],100%
same,Inhibition,Plasmodium falciparum [2],99%
same,Inhibition,HepG2,16%
COc1cc(CNc2ccc(N3CCCC3)cc2)cc(Cl)c1OC,Inhibition,Plasmodium falciparum [1],100%
same,Inhibition,Plasmodium falciparum [2],94%
same,Inhibition,HepG2,41%
CCCCCCCN1CC[C@@H](CCCc2ccnc3ccc(OCCCCNC(N)=O)cc23)[C@@H](CC)C1.O=C(O)C(=O)O,Inhibition,Plasmodium falciparum [1],93%
same,Inhibition,Plasmodium falciparum [2],18%
same,Inhibition,HepG2,41%
CC(C)CNCc1cccc(-c2cccc(CN(CCN(C)C)C(=O)Nc3ccccc3)c2)c1.O=C(O)C(F)(F)F,Inhibition,Plasmodium falciparum [1],99%
same,Inhibition,Plasmodium falciparum [2],62%
same,Inhibition,HepG2,34%
COc1cccc(CNC(=O)NC2CCN(c3ccnc(Nc4ccc(F)cc4)n3)C2)c1 (stereo unspecified),Inhibition,Plasmodium falciparum [1],94%
same,Inhibition,Plasmodium falciparum [2],64%
same,Inhibition,HepG2,20%
CCn1c(-c2nonc2N)nc2c(-c3cc4ccccc4s3)ncc(C(=O)N3CCC(N)C3)c21.O=C(O)C(F)(F)F (stereo unspecified),Inhibition,Plasmodium falciparum [1],98%
same,Inhibition,Plasmodium falciparum [2],66%
same,Inhibition,HepG2,99%
COc1ccc(C=NNc2ccnc3cc(F)c(C)cc23)c2ccccc12,Inhibition,Plasmodium falciparum [1],100%
same,Inhibition,Plasmodium falciparum [2],85%
same,Inhibition,HepG2,0%
COc1cccc2c(Oc3ccccc3C)ccnc12,Inhibition,Plasmodium falciparum [1],85%
same,Inhibition,Plasmodium falciparum [2],45%
same,Inhibition,HepG2,0%
COc1cc(NC(=O)N2CCOC(CCN3CCC4(CCc5ccccc54)CC3)(c3ccc(Cl)c(Cl)c3)C2)cc(OC)c1OC (stereo unspecified),Inhibition,Plasmodium falciparum [1],94%
same,Inhibition,Plasmodium falciparum [2],67%
same,Inhibition,HepG2,17%
O=C(O)C(F)(F)F.c1cc(CN2CCCCC2)cc(-c2cccc(-c3nc4ccccc4[nH]3)c2)c1,Inhibition,Plasmodium falciparum [1],100%
same,Inhibition,Plasmodium falciparum [2],37%
same,Inhibition,HepG2,39%
COc1cccc(C=NN=c2cc(C)[nH]c3ccccc23)c1,Inhibition,Plasmodium falciparum [1],100%
same,Inhibition,Plasmodium falciparum [2],46%
same,Inhibition,HepG2,16%
Cc1ccccc1C1CCN(C2CCC(NC(=O)/C=C/c3cccc(C(F)(F)F)c3)CC2)CC1 (stereo unspecified),Inhibition,Plasmodium falciparum [1],100%
same,Inhibition,Plasmodium falciparum [2],54%
same,Inhibition,HepG2,96%
COc1ccc(CCNC(C)Cc2ccc(C(=O)Nc3ccc(CC(C)NCCc4cccc(Cl)c4)cc3)cc2)cc1 (stereo unspecified),Inhibition,Plasmodium falciparum [1],100%
same,Inhibition,Plasmodium falciparum [2],89%
same,Inhibition,HepG2,99%
Cc1ccoc1C(=O)Nc1cccc(-c2cccc(-c3nc4ccccc4[nH]3)c2)c1,Inhibition,Plasmodium falciparum [1],85%
same,Inhibition,Plasmodium falciparum [2],20%
same,Inhibition,HepG2,43%
Cc1ccc(CCC(C)NCC(O)c2cccc(C(F)(F)F)c2)cc1 (stereo unspecified),Inhibition,Plasmodium falciparum [1],99%
same,Inhibition,Plasmodium falciparum [2],98%
same,Inhibition,HepG2,0%
CC(C)c1ccc(NC(=O)NCCCC2CCCN(CCCCCNC(=O)/C=C/c3ccc(Cl)c(Cl)c3)C2)cc1 (stereo unspecified),Inhibition,Plasmodium falciparum [1],90%
same,Inhibition,Plasmodium falciparum [2],42%
same,Inhibition,HepG2,25%
Cc1nc(-c2cccc(Nc3nccc(NCC(O)c4ccccc4C(F)(F)F)n3)c2)cs1 (stereo unspecified),Inhibition,Plasmodium falciparum [1],97%
same,Inhibition,Plasmodium falciparum [2],50%
same,Inhibition,HepG2,48%
O=c1cc(NCCCNCc2cc(C(F)(F)F)ccc2Cl)[nH]c2ccccc12,Inhibition,Plasmodium falciparum [1],90%
same,Inhibition,Plasmodium falciparum [2],20%
same,Inhibition,HepG2,25%
CCOC(=O)c1nc(-c2ccc(-c3ccccc3)cc2)[nH]c1N.Cl,Inhibition,Plasmodium falciparum [1],98%
same,Inhibition,Plasmodium falciparum [2],2%
same,Inhibition,HepG2,0%
CC(C)(C)NCCN(Cc1ccc(-c2ccc(C(F)(F)F)cc2)cc1)C(=O)Cn1c(SCc2ccc(F)cc2)nc(=O)c2c1CCC2.O=C(O)C(O)C(O)C(=O)O,Inhibition,Plasmodium falciparum [1],97%
same,Inhibition,Plasmodium falciparum [2],84%
same,Inhibition,HepG2,64%
CCCCCC(C)C(C)c1cc(O)c2c(c1)OC(C)(C)CC2(O)c1ccccn1 (stereo unspecified),Inhibition,Plasmodium falciparum [1],98%
same,Inhibition,Plasmodium falciparum [2],3%
same,Inhibition,HepG2,0%
CC(c1cccc(S(=O)(=O)NCc2ccc(Cl)cc2Cl)c1)N1CCC(N2CCCCC2)CC1 (stereo unspecified),Inhibition,Plasmodium falciparum [1],100%
same,Inhibition,Plasmodium falciparum [2],40%
same,Inhibition,HepG2,36%
O=C(NC1CCCc2ccccc21)[C@@H]1CCCN1C(=O)c1ccc(O)c(-c2cccc([N+](=O)[O-])c2)c1 (stereo partly specified),Inhibition,Plasmodium falciparum [1],99%
same,Inhibition,Plasmodium falciparum [2],99%
same,Inhibition,HepG2,0%
Clc1nc2ccccn2c1C=Cc1ccc2ccccc2n1,Inhibition,Plasmodium falciparum [1],86%
same,Inhibition,Plasmodium falciparum [2],75%
same,Inhibition,HepG2,0%
CCCCCCCCCCNCC(O)c1ccc(O)c(C(=O)OC)c1 (stereo unspecified),Inhibition,Plasmodium falciparum [1],97%
same,Inhibition,Plasmodium falciparum [2],97%
same,Inhibition,HepG2,3%
CCOc1ccc(C(=O)N2CCOC(CCN3CCC(c4ccccc4)CC3)(c3ccc(Cl)c(Cl)c3)C2)cc1 (stereo unspecified),Inhibition,Plasmodium falciparum [1],88%
same,Inhibition,Plasmodium falciparum [2],71%
same,Inhibition,HepG2,14%
CC(C)[C@@H](C(=O)NCc1cccc(C(F)(F)F)c1)N1C(=O)CCC1C(=O)Nc1ccc([N+](=O)[O-])cc1 (stereo partly specified),Inhibition,Plasmodium falciparum [1],94%
same,Inhibition,Plasmodium falciparum [2],2%
same,Inhibition,HepG2,0%
CCN(CC)CCN(Cc1ccc(-c2ccc(C(F)(F)F)cc2)cc1)C(=O)Cn1c(CCc2cccc(C#N)c2)nc(=O)c2ccccc21.O=C(O)C(O)C(O)C(=O)O,Inhibition,Plasmodium falciparum [1],100%
same,Inhibition,Plasmodium falciparum [2],47%
same,Inhibition,HepG2,36%
